Here are results for 36 molecules from PubChem BioAssay (NCI).

Assay [1] in a line: NCI Yeast Anticancer Drug Screen. Data for the rad50 strain (AID 155).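 Note: 0% = growth of vehicle-only cultures of the same strain.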 The settings on record: S. cerevisiae rad50 strain growth inhibition; at 50.0 µM; hits give high values. A digest of the protocol: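 Vehicle-treated cultures provide the reference for the growth inhibition reported for compound-exposed, repair-deficient yeast.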
Assay [2] in a line: NCI Yeast Anticancer Drug Screen. Data for the mec2-1 strain (AID 157). The settings on record: S. cerevisiae mec2-1 strain, at 50.0 µM, hits give high values. In outline: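 Cells of the genetically defined mec2-1 yeast strain are incubated with test compound. Inhibition of growth is calculated against vehicle-treated controls.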
Assay [3] can be described thus: NCI Yeast Anticancer Drug Screen. Data for the sgs1 mgt1 strain (AID 161).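 Note: 0% = growth of cultures given vehicle only.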 The settings on record: S. cerevisiae sgs1 mgt1 strain, at 50.0 µM, hits give high values. A digest of the protocol: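 Mutant yeast exposed to compound; growth scored against vehicle-only wells.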
The nature of assay [4]: NCI Yeast Anticancer Drug Screen. Data for the cln2 rad14 strain (AID 165).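 Note: 0% = growth equal to vehicle treated cultures.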 Conditions: S. cerevisiae cln2 rad14 strain, at 50.0 µM, hits give high values. In outline:
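The screen exposed genetically defined yeast (cln2 rad14) to test compounds and scored growth inhibition relative to vehicle-treated controls.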

Assay [5] can be described thus: NCI Yeast Anticancer Drug Screen. Data for the bub3 strain (AID 167). Conditions: S. cerevisiae bub3 mutant strain, at 50.0 µM, hits give high values. In outline:
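Mutant yeast screening strain plus compound; vehicle-treated cultures serve as the 0% inhibition reference.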

Assay [6] can be described thus: NCI Yeast Anticancer Drug Screen. Data for the mlh1 rad18 strain (AID 175). The settings on record: S. cerevisiae mlh1 rad18 strain growth inhibition; at 50.0 µM; hits give high values. A digest of the protocol:
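Compound-treated yeast growth, normalised to vehicle controls. Strain bears defined DNA repair mutations.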

About 79,000 compounds went through this panel and 15% of them were active in at least one assay; those are over-represented in the sample as a whole. Values without a mark were called inactive. Active and inactive are the calls of the source. Cut-off read from the data, not from the text of the source: active = growth inhibition above about 70%; inactive = the rest.

`CCOC(=O)N1C2C(c3ccccc3)=NC(C)(C)N2C(c2ccc([N+](=O)[O-])cc2)N1C(=O)OCC` (stereo unspecified): the growth inhibition was 17.9% in assay [1]; -7% in assay [2]; -4.55% in assay [3]; 15.2% in assay [4]; -2.2% in assay [5]; -2.9% in assay [6].
For `C=CCOc1ccc(Cl)cc1Br`, the growth inhibition is -1.8% in assay [1]; -4.6% in assay [2]; -2.65% in assay [3]; -46.6% in assay [4]; -3.35% in assay [5]; -7.8% in assay [6].
As for `N#Cc1ccc(NC(=NCC(=O)O)Nc2ccc3ccccc3c2)cc1`, the growth inhibition in assay [1] was -16.2%; in assay [2], -30.6%; in assay [3] it was -14.6%; in assay [4], 25.8%; in assay [5], -26.3%; in assay [6] it was 8.25%.
Consider `COC(=O)c1c(C(=O)OC)c(C(c2ccccc2)c2ccccc2)n(-c2ccccc2)c1Cl`, for which the growth inhibition in assay [1] was -17.6%; in assay [2] it was -21.1%; in assay [3], 0.6%; in assay [4], 0.65%; in assay [5] it was -18.3%; in assay [6] it was 1.2%.
In the case of `CCCCCCNC(CC(N)=O)C(=O)O` (stereo unspecified), the growth inhibition was -13.2% in assay [1]; 3.85% in assay [2]; 11.3% in assay [3]; 2.45% in assay [4]; -12.8% in assay [5]; -26.2% in assay [6].
Take `N#Cc1nc(CC(=O)/C=C/c2ccccc2)c(CC(=O)/C=C/c2ccccc2)nc1C#N`: the growth inhibition in assay [1] is 3.7%; in assay [2] it was 13.7%; in assay [3], 8.05%; in assay [4], 16.3%; in assay [5] it was 1.3%; in assay [6], 21.3%.
As for `NC(=O)N/N=C1\CC2CCC1C2Cl` (stereo unspecified), the growth inhibition was -0.05% in assay [1]; -1.35% in assay [2]; -5% in assay [3]; -0.45% in assay [4]; -13.7% in assay [5]; -14.8% in assay [6].
In the case of `C(/C=C/c1csnn1)=C\c1ccccc1`, the growth inhibition in assay [1] was 8.9%; in assay [2], 8.85%; in assay [3], -4.2%; in assay [4], 15.8%; in assay [5], 2.35%; in assay [6], 0.5%.
Turning to `COC(=O)c1cc([O-])c2sc(C)c(C)[n+]2n1`, the growth inhibition was 4.25% in assay [1]; 19.6% in assay [2]; 25.7% in assay [3]; 35.6% in assay [4]; -4.05% in assay [5]; 2.55% in assay [6].
For the molecule `COc1cc(CC2c3cc(OC)c(OC)cc3CC[N+]2(C)C)c(Oc2cc(CC3c4cc(OC)c(OC)cc4CC[N+]3(C)C)ccc2OC)cc1OC` (stereo unspecified), the growth inhibition was 8.35% in assay [1]; 10.1% in assay [2]; -0.85% in assay [3]; -4.45% in assay [4]; -6.05% in assay [5]; 28.6% in assay [6].
As for `COC(=O)/C=C(\C(=O)OC)C(C(=O)c1ccccc1)=P(c1ccccc1)(c1ccccc1)c1ccccc1`, the growth inhibition is -9.95% in assay [1]; 8.7% in assay [2]; -4.2% in assay [3]; -26.5% in assay [4]; 3.55% in assay [5]; 1.15% in assay [6].
In the case of `O=C1CC2(CCCC2)C(=O)N1c1ccc(O)c(CN2CCCCC2)c1`, the growth inhibition is 7.6% in assay [1]; -4.3% in assay [2]; -19.6% in assay [3]; 14.7% in assay [4]; 6.35% in assay [5]; 4.95% in assay [6].
On to `CCOc1c(OC)cc(C2c3cc4c(c(OCC)c3CC3COC(=O)C32)OCO4)cc1OC` (stereo unspecified), for which the growth inhibition was 36.8% in assay [1]; 16.1% in assay [2]; 48.6% in assay [3]; 28.1% in assay [4]; 19.8% in assay [5]; 0.25% in assay [6].
In the case of `NC(CCCCC(=O)O)C(=O)O` (stereo unspecified), the growth inhibition is -30.1% in assay [1]; -22.3% in assay [2]; -12.9% in assay [3]; -38.2% in assay [4]; -11.2% in assay [5]; 0.15% in assay [6].
`O=C(Nc1ccccc1)Oc1ccc(/C=N/Sc2cccc([N+](=O)[O-])c2)cc1`: the growth inhibition in assay [1] was 67.1%; in assay [2] it was 60.6%; in assay [3], 73.8% (active); in assay [4] it was 21.2%; in assay [5], 73.8% (active); in assay [6], 62.2%.
For `CN(CCCn1ccnc1[N+](=O)[O-])CCCn1ccnc1[N+](=O)[O-]`, the growth inhibition in assay [1] was -28.1%; in assay [2] it was -12.6%; in assay [3], -0.35%; in assay [4], 3.85%; in assay [5], -5.05%; in assay [6] it was 11.6%.
Take `CC(Oc1ccccc1)C(O)(c1ccc(N(C)C)cc1)c1ccc(N(C)C)cc1` (stereo unspecified): the growth inhibition is 3.3% in assay [1]; -5.9% in assay [2]; 9.3% in assay [3]; 8.15% in assay [4]; 1.4% in assay [5]; 11.9% in assay [6].
For the molecule `O=C1CN(C=C2C(=O)NC(=O)NC2=O)C(=S)N1`, the growth inhibition in assay [1] was -53.8%; in assay [2], -23.7%; in assay [3] it was -43%; in assay [4], -36.7%; in assay [5], -22.3%; in assay [6], -71.2%.
Take `Nc1nc(Cc2ccccc2)c(CCCNc2ccccc2)c(=O)[nH]1`: the growth inhibition is -4.95% in assay [1]; 5.05% in assay [2]; 6.45% in assay [3]; -74.3% in assay [4]; 1.75% in assay [5]; -12.8% in assay [6].
With `CO/N=C1\C(C)(C)C(C)(C)C(C)(C)C1(C)SS(=O)(=O)O` (stereo unspecified), the growth inhibition in assay [1] is 23.6%; in assay [2] it was 19.1%; in assay [3], 12.6%; in assay [4], 17.6%; in assay [5] it was 20.8%; in assay [6], 29.9%.
Take `Fc1cccc2c1Cc1ccccc1-2`: the growth inhibition in assay [1] was 5.75%; in assay [2] it was -8.65%; in assay [3], -21.3%; in assay [4], -58.7%; in assay [5], -1.85%; in assay [6], 17.3%.
Regarding `Nc1nc(-c2ccc(Cl)c(Cl)c2)cc(-c2cc(-c3ccc(Cl)c(Cl)c3)nc(N)n2)n1`, the growth inhibition in assay [1] was 24.9%; in assay [2] it was 2.55%; in assay [3] it was 7.55%; in assay [4], 21.6%; in assay [5], 4.2%; in assay [6], 11%.
Consider `Cc1cccn2c(C)nnc12`, for which the growth inhibition in assay [1] is 3.4%; in assay [2], 25.7%; in assay [3] it was -1.35%; in assay [4], 17.6%; in assay [5], 28.1%; in assay [6] it was 12.7%.
`CN(C(=O)C12C3C4C1C1C2C3C41C(=O)N(C)C(C)(C)C)C(C)(C)C` (stereo unspecified): the growth inhibition was 13.9% in assay [1]; 11.5% in assay [2]; -7.4% in assay [3]; 9.45% in assay [4]; 23.4% in assay [5]; -2.4% in assay [6].
Turning to `c1ccc2scnc2c1`, the growth inhibition is 21.2% in assay [1]; 7.25% in assay [2]; 13.7% in assay [3]; -24.5% in assay [4]; 29.2% in assay [5]; 37.2% in assay [6].
For the molecule `[Cl][Tb]([Cl])[Cl]`, the growth inhibition is 16.4% in assay [1]; 8% in assay [2]; 31.8% in assay [3]; 40.1% in assay [4]; 37.2% in assay [5]; 29% in assay [6].
Regarding `O=S(=O)(Cl)c1cc(Cl)ccc1Cl`, the growth inhibition was 24.8% in assay [1]; -19.8% in assay [2]; -17.1% in assay [3]; -72.2% in assay [4]; -3.6% in assay [5]; -4.1% in assay [6].
`O=C(NCCCCNCCCNC(=O)OCc1ccccc1)OCc1ccccc1`: the growth inhibition in assay [1] is 14.7%; in assay [2], -4.2%; in assay [3], -2.65%; in assay [4] it was -8.55%; in assay [5], -20.4%; in assay [6], -59.8%.
As to `CCCC(C(=O)O)C(O)(CC(=O)O)C(=O)O` (stereo unspecified), the growth inhibition in assay [1] was 18.6%; in assay [2] it was -14.6%; in assay [3], 11.4%; in assay [4], -32.1%; in assay [5], 7.85%; in assay [6] it was -20.6%.
In the case of `COC(=O)CCC(=O)NC1=C(NCc2ccccc2)C(=O)c2ccccc2C1=O`, the growth inhibition is 26.8% in assay [1]; 12.8% in assay [2]; 31.1% in assay [3]; 36% in assay [4]; 38.9% in assay [5]; 13.6% in assay [6].
Take `CCOC(=O)/C(=C\OC(=O)c1ccccc1)NC(=O)Cc1ccccc1`: the growth inhibition was -1.9% in assay [1]; 25.6% in assay [2]; 22% in assay [3]; -98.8% in assay [4]; 37.2% in assay [5]; 23.4% in assay [6].
Consider `O=C(NC(=O)c1ccc(Cl)c(Cl)c1)Nc1ccc(Cl)cc1`, for which the growth inhibition in assay [1] is -1.45%; in assay [2], -13.8%; in assay [3] it was -6.35%; in assay [4] it was -32.6%; in assay [5], 11.2%; in assay [6], 8%.
Turning to `CC(=O)O[C@H]1C[C@]2(C)C(CCC3O[C@@]32C)[C@@]2(CC(c3ccoc3)OC2O)[C@@H]1C` (stereo partly specified), the growth inhibition was -10.8% in assay [1]; -16.1% in assay [2]; -29.9% in assay [3]; -10.1% in assay [4]; -23.1% in assay [5]; -13.2% in assay [6].
On to `CC(=O)/C(=N\N=C(N)N)c1ccccc1`, for which the growth inhibition in assay [1] was -25.4%; in assay [2], -28.8%; in assay [3] it was -19.6%; in assay [4], 19.8%; in assay [5], 18.1%; in assay [6], 4.5%.
As for `OC1(Cl)c2cccc3cccc(c23)C1(O)Cl` (stereo unspecified), the growth inhibition in assay [1] was -0.8%; in assay [2], 5.8%; in assay [3], 2.6%; in assay [4], -9.45%; in assay [5], 0.25%; in assay [6] it was -14.1%.
As for `COC(=O)C1C(=O)CC(C)(O)C(C(=O)OC)C1c1ccc(N(C)C)cc1` (stereo unspecified), the growth inhibition is -10.5% in assay [1]; 19.9% in assay [2]; 7.7% in assay [3]; 53% in assay [4]; 15.1% in assay [5]; -25.4% in assay [6].
